Several values for one entry are separate records, joined by “and”; a condition that tells them apart may be missing. Identical values can stand only once. Hit rate of the full screen: of about 5,500 compounds, about 2,000 (36%) were called active. Another 18% or so got no clear call; they are omitted. No stated cut-off is given here; in the data, active means normalized growth mostly below about 0.91 (no sharp cut-off); inconclusive means no clear call, values can overlap the other calls; inactive means mostly above about 0.92. This is one part of the list.
Assay: chemical genetic growth profiling, strain panel (AID 1159580);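 further: tested at 20 µM; growth read once vehicle control cultures reached saturation at 30 °C; 1 = growth at the plate median or of vehicle wells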
Settings: S. cerevisiae deletion strains, growth OD

Measured: normalized growth

CCC(N)C(O)c1ccc(O)c(O)c1 (configuration not stated)
inactive: locus YAL013W, strain DEP1, stronger effect = lower value 1.02 | locus YAL021C, strain ccr4, stronger effect = lower value 1 | locus YAL026C, strain drs2, stronger effect = lower value 0.987 | locus YAL030W, strain snc1, stronger effect = lower value 0.986 | locus YBL061C, strain skt5, stronger effect = lower value 0.99 | locus YBR009C, strain hhf1, stronger effect = lower value 0.986 | locus YBR021W, strain FUR4, stronger effect = lower value 0.995 | locus YBR023C, strain chs3, stronger effect = lower value 0.994 | locus YBR171W, strain sec66, stronger effect = lower value 0.976 | locus YBR229C, strain ROT2, stronger effect = lower value 1.02 | locus YBR231C, strain swc5, stronger effect = lower value 0.984 | locus YBR279W, strain paf1, stronger effect = lower value 0.991 | locus YCL011C, strain gbp2, stronger effect = lower value 0.996 | locus YCL016C, strain dcc1, stronger effect = lower value 0.998 | locus YCL029C, strain bik1, stronger effect = lower value 0.992 | locus YCL061C, strain MRC1, stronger effect = lower value 0.991 | locus YCL069W, strain vba3, stronger effect = lower value 1 | locus YCR088W, strain abp1, stronger effect = lower value 0.997 | locus YDL005C, strain med2, stronger effect = lower value 0.993 | locus YDL035C, strain GPR1, stronger effect = lower value 1.02 | locus YDL040C, strain nat1, stronger effect = lower value 0.99 | locus YDL074C, strain BRE1, stronger effect = lower value 1 | locus YDL101C, strain DUN1, stronger effect = lower value 1.01 | locus YDL134C, strain PPH21, stronger effect = lower value 1 | locus YDL185W, strain tfp1, stronger effect = lower value 0.968 | locus YDL192W, strain arf1, stronger effect = lower value 0.998 | locus YDR001C, strain nth1, stronger effect = lower value 0.99 | locus YDR069C, strain doa4, stronger effect = lower value 0.981 | locus YDR101C, strain arx1, stronger effect = lower value 0.995 | locus YDR137W, strain rgp1, stronger effect = lower value 1.02 | locus YDR150W, strain NUM1, stronger effect = lower value 1.02 | locus YDR159W, strain sac3, stronger effect = lower value 0.965 | locus YDR162C, strain NBP2, stronger effect = lower value 1.02 | locus YDR195W, strain ref2 0.931 | locus YDR297W, strain sur2, stronger effect = lower value 0.991 | locus YDR318W, strain mcm21, stronger effect = lower value 0.977 | locus YDR334W, strain swr1, stronger effect = lower value 0.994 | locus YDR335W, strain msn5, stronger effect = lower value 0.993 | locus YDR388W, stronger effect = lower value 0.993 | locus YDR392W, strain spt3, stronger effect = lower value 0.934 | locus YDR502C, strain sam2, stronger effect = lower value 0.998 | locus YEL003W, strain gim4, stronger effect = lower value 0.997 | locus YEL037C, strain rad23, stronger effect = lower value 1.02 | locus YEL061C, strain CIN8 (second series), stronger effect = lower value 0.988 | locus YEL061C, strain CIN8, stronger effect = lower value 1.01 | locus YER015W, strain faa2, stronger effect = lower value 0.984 | locus YER016W, strain bim1, stronger effect = lower value 0.989 | locus YER110C, stronger effect = lower value 0.985 | locus YER111C, strain swi4, stronger effect = lower value 0.989 | locus YER155C, strain BEM2 (second series), stronger effect = lower value 0.979 | locus YER155C, strain BEM2, stronger effect = lower value 1.01 | locus YER167W, strain BCK2, stronger effect = lower value 1.03 | locus YFR010W, strain ubp6, stronger effect = lower value 0.983 | locus YGL078C, strain dbp3, stronger effect = lower value 1 | locus YGL086W, strain mad1, stronger effect = lower value 0.988 | locus YGL167C, strain pmr1, stronger effect = lower value 0.985 | locus YGL173C, strain kem1, stronger effect = lower value 0.998 | locus YGL227W, strain vid30, stronger effect = lower value 0.983 | locus YGL240W, strain doc1, stronger effect = lower value 0.96 | locus YGL248W, strain PDE1, stronger effect = lower value 1.01 | locus YGL253W, strain hxk2, stronger effect = lower value 1.01 | locus YGR078C, strain PAC10, stronger effect = lower value 0.991 | locus YGR135W, strain pre9, stronger effect = lower value 0.993 | locus YGR229C, strain SMI1, stronger effect = lower value 1.02 | locus YGR252W, strain gcn5, stronger effect = lower value 1.04 | locus YHR013C, strain ard1, stronger effect = lower value 0.989 | locus YHR027C, strain rpn1, stronger effect = lower value 0.985 | locus YHR030C, strain SLT2, stronger effect = lower value 1.01 | locus YHR079C, strain IRE1 (second series), stronger effect = lower value 0.986 | locus YHR079C, strain IRE1, stronger effect = lower value 1.02 | locus YHR094C, strain hxt1, stronger effect = lower value 0.988 | locus YHR129C, strain ARP1, stronger effect = lower value 1.01 | locus YHR142W, strain chs7, stronger effect = lower value 1.01 | locus YHR200W, strain rpn10, stronger effect = lower value 0.994 | locus YIL066C, strain RNR3, stronger effect = lower value 1.01 | locus YIL073C, strain SPO22, stronger effect = lower value 1.03 | locus YIL125W, strain kgd1, stronger effect = lower value 0.995 | locus YIR030C, strain dcg1, stronger effect = lower value 0.987 | locus YJL092W, strain hpr5, stronger effect = lower value 0.99 | locus YJL095W, strain BCK1 (second series), stronger effect = lower value 0.991 | locus YJL095W, strain BCK1, stronger effect = lower value 1 and 1.01 | locus YJL115W, strain asf1, stronger effect = lower value 0.992 | locus YJL129C, strain trk1, stronger effect = lower value 0.993 | locus YJL134W, strain LCB3, stronger effect = lower value 1.01 | locus YJL154C, strain vps35, stronger effect = lower value 0.993 | locus YJL164C, strain tpk1, stronger effect = lower value 0.994 | locus YJL166W, strain qcr8, stronger effect = lower value 0.988 | locus YJL168C, strain set2, stronger effect = lower value 0.99 | locus YJL187C, strain SWE1 (second series), stronger effect = lower value 0.996 | locus YJL187C, strain SWE1, stronger effect = lower value 0.983 | locus YJR043C, strain POL32, stronger effect = lower value 0.975 | locus YJR066W, strain TOR1, stronger effect = lower value 0.983

Reference: PubChem BioAssay AID1159580 (chemical genetic matrix, 2015)
